# Reference: PubChem BioAssay (EPA / NIEHS)
# Values joined by “and” are separate entries in the source; they are usually repeats but may differ in a detail not shown here. Equal entries are not always repeated. More than one record can exist for a structure, and the calls need not agree. Active and inactive are the calls of the source. How the source made its calls: active means hit-call score of the fitted dose curve at least 0.9, where 1 is the maximum; inactive means score below 0.9.
# Columns and labels:
# [1] = read-out: Human Leukocyte Antigen - DR isotype (HLADR), HLA-DRA (gene 3122); assay: BSK_BE3C_HLADR: BioMAP Diversity Plus: BE3C Assay for Human Leukocyte Antigen - DR isotype (HLADR) Biomarker Activity (AID 2283032); details: primary human bronchial epithelial cells; actives raise or lower the signal
# How it was run: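 Cell-surface HLA-DR ELISA readout at 24 h after dosing in the BE3C primary human lung bronchial epithelial system; gain or loss of signal against DMSO, with parallel sulforhodamine B staining of total protein for overt cytotoxicity.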
# [2] = read-out: Vascular cell adhesion molecule 1 (VCAM1), VCAM1 (gene 7412); assay: BSK_4H_VCAM1: BioMAP Diversity Plus: 4H Assay for Vascular cell adhesion molecule 1 (VCAM1) Biomarker Activity (AID 2283033); details: primary human endothelial cells (HUVEC); actives raise or lower the signal;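 on outcome: cell-surface VCAM-1 protein measured by ELISA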
# How it was run: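 VCAM-1 ELISA read 24 h after chemical dosing of HUVEC in the BioMAP 4H system, with gain or loss of signal fitted relative to DMSO. Parallel SRB staining (560 nm) checked overt cytotoxicity.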
# [3] = read-out: Interferon-gamma inducible Protein 10 (IP10), CXCL10 (gene 3627); assay: BSK_BE3C_IP10: BioMAP Diversity Plus: BE3C Assay for Interferon-gamma inducible Protein 10 (IP10) Biomarker Activity (AID 2283034); details: primary human bronchial epithelial cells; actives raise or lower the signal
# How it was run: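 IP-10 quantified by ELISA in human primary bronchial epithelial cell cultures at 24 hours post-dosing. Gain or loss of signal fitted relative to DMSO; parallel SRB staining assessed overt cytotoxicity.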
# [4] = read-out: Monokine induced gamma interferon (MIG), CXCL9 (gene 4283); assay: BSK_BE3C_MIG: BioMAP Diversity Plus: BE3C Assay for Monokine induced gamma interferon (MIG) Biomarker Activity (AID 2283035); details: primary human bronchial epithelial cells; actives raise or lower the signal;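 on outcome: MIG protein measured by ELISA in BE3C cultures after 24 h of dosing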
# How it was run: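 hu bronchial epithelial 1° cells, 24 h cpd; MIG by ELISA; bidirectional fit, DMSO = baseline.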
# [5] = read-out: Transforming growth factor beta 1 (TGFb1), TGFB1 (gene 7040); assay: BSK_BE3C_TGFb1: BioMAP Diversity Plus: BE3C Assay for Transforming growth factor beta 1 (TGFb1) Biomarker Activity (AID 2283036;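 on outcome: TGF-b1 protein level measured by ELISA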); details: primary human bronchial epithelial cells; actives raise or lower the signal
# How it was run: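 ELISA readout of TGF-b1 from human lung bronchial epithelial primary cells, taken 24 h post-treatment. Gain or loss of signal fitted relative to DMSO baseline, with parallel SRB staining for overt cytotoxicity.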
# [6] = read-out: Plasminogen activator inhibitor-1 (PAI1), SERPINE1 (gene 5054); assay: BSK_BE3C_PAI1: BioMAP Diversity Plus: BE3C Assay for Plasminogen activator inhibitor-1 (PAI1) Biomarker Activity (AID 2283037); details: primary human bronchial epithelial cells; actives raise or lower the signal
# How it was run: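 PAI-1 was measured by ELISA in human primary bronchial epithelial cultures 24 h after chemical dosing, with cytotoxicity checked by SRB total-protein staining in parallel cultures. Activity was fitted in both directions relative to DMSO.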
# [7] = read-out: urokinase plasminogen activator (uPA), PLAU (gene 5328); assay: BSK_BE3C_uPA: BioMAP Diversity Plus: BE3C Assay for urokinase plasminogen activator (uPA) Biomarker Activity (AID 2283038); details: primary human bronchial epithelial cells; actives raise or lower the signal;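 on outcome: uPA protein level quantified by ELISA in cell cultures; uPA read one day after compound addition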
# How it was run: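 Bronchial epithelial cells (human, primary); chemical 24 h; uPA by ELISA; bidirectional fit vs DMSO. SRB (0.1%, after 10% TCA fixation, 560 nm) in parallel cultures for cytotoxicity.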
# [8] = read-out: Urokinase-type plasminogen activator receptor (uPAR), PLAUR (gene 5329); assay: BSK_BE3C_uPAR: BioMAP Diversity Plus: BE3C Assay for Urokinase-type plasminogen activator receptor (uPAR) Biomarker Activity (AID 2283039); details: primary human bronchial epithelial cells; actives raise or lower the signal;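 on outcome: cells exposed to compound for one day before measurement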
# How it was run: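 uPAR levels were measured by ELISA after 24 h compound treatment of primary human bronchial epithelial cells, fitted in both directions relative to DMSO. Parallel SRB staining served as the cytotoxicity read-out.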
# [9] = read-out: Interleukin-6 (IL6), IL6 (gene 3569); assay: BSK_CASM3C_IL6: BioMAP Diversity Plus: CASM3C Assay for Interleukin-6 (IL6) Biomarker Activity for (AID 2283040); details: primary human coronary artery smooth muscle cells; actives raise or lower the signal
Compound,outcome [1],outcome [2],outcome [3],outcome [4],outcome [5],outcome [6],outcome [7],outcome [8],outcome [9],AC50 [2],AC50 [3],AC50 [6],AC50 [1],AC50 [4],AC50 [5],AC50 [7],AC50 [8],AC50 [9]
CN(C)C(=O)Nc1ccc(Cl)c(Cl)c1,inactive,inactive,inactive,inactive,inactive,inactive,inactive,inactive,inactive,–,–,–,–,–,–,–,–,–
CCCOC(=O)c1ccc(C(=O)OCCC)nc1,inactive,inactive,inactive,inactive,inactive,inactive,inactive,inactive,inactive,–,–,–,–,–,–,–,–,–
CC(C)(c1ccc(O)cc1)c1ccc(O)cc1,inactive,inactive,inactive,inactive,inactive,inactive,inactive,inactive,inactive,7.53 µM (active),9.06 µM (active),24.3 µM (active),–,–,–,–,–,–
N#CSCSc1nc2ccccc2s1,–,–,–,–,inactive,–,–,–,–,5.21 µM (active) and 12.8 µM (active),9.03 µM (active) and 11.8 µM (active),4.99 µM (active) and 11.8 µM (active),6.17 µM (active) and 12.1 µM (active),9.86 µM (active) and 12.2 µM (active),11.2 µM (active),6.61 µM (active) and 12.1 µM (active),5.42 µM (active) and 11.5 µM (active),8.6 µM (active) and 36.5 µM (active)
COC(=O)c1ccc(CNS(C)(=O)=O)cc1S(=O)(=O)NC(=O)Nc1nc(OC)cc(OC)n1,inactive,inactive,inactive,inactive,inactive,inactive,inactive,inactive,inactive,–,–,–,–,–,–,–,–,–
COC(=O)CSc1cc(N=c2sc(=O)n3n2CCCC3)c(F)cc1Cl,inactive,inactive,inactive,inactive,inactive,inactive,inactive,inactive,inactive,–,–,–,–,–,–,–,–,–
CCOC(=O)NCCOc1ccc(Oc2ccccc2)cc1,–,inactive,inactive,inactive,inactive,inactive,inactive,inactive,inactive,–,–,–,15.7 µM (active),–,–,–,–,–
OB(O)O,inactive,inactive,inactive,inactive,inactive,inactive,inactive,inactive,inactive,–,–,–,–,–,–,–,–,–
CCOC(=O)COc1cc(-n2ncc(C(F)(F)F)c(C)c2=O)c(F)cc1Cl,inactive,inactive,inactive,inactive,inactive,inactive,inactive,–,inactive,–,–,–,–,–,–,–,459 nM (active),–
CCCCC(CC)CN1C(=O)C2C3C=CC(C3)C2C1=O (centres undefined),–,inactive,–,inactive,inactive,–,inactive,inactive,inactive,–,18.2 µM (active),28.1 µM (active),15.7 µM (active),–,–,–,–,–
COC(=O)c1ccc(I)cc1S(=O)(=O)NC(=O)Nc1nc(C)nc(OC)n1,inactive,inactive,inactive,inactive,inactive,inactive,inactive,inactive,inactive,–,–,–,–,–,–,–,–,–
CCCCC(CC)COC(=O)c1ccccc1C(=O)O (centres undefined),inactive,inactive,inactive,inactive,–,inactive,–,inactive,inactive,–,–,–,–,–,5.04 µM (active),29.9 µM (active),–,–
CCCCOC(=O)C(C)Oc1ccc(Oc2ccc(C(F)(F)F)cn2)cc1 (centres undefined),inactive,inactive,inactive,inactive,inactive,inactive,inactive,inactive,inactive,–,–,–,–,–,–,–,–,–
CCOC(=O)C(C)Oc1ccc(Oc2nc3ccc(Cl)cc3o2)cc1 (centres undefined),–,inactive,inactive,inactive,inactive,–,–,inactive,inactive,–,–,33.5 µM (active),20 µM (active),–,–,24.3 µM (active),–,–
Cc1nn(C)c(Oc2ccccc2)c1C=NOCc1ccc(C(=O)OC(C)(C)C)cc1,–,inactive,–,inactive,inactive,–,inactive,inactive,inactive,–,11.7 µM (active),7.02 µM (active),0.814 µM (active),–,–,–,–,–
